# According to PubChem BioAssay (NCI):
# The panel holds about 83,000 compounds, 20% with a hit somewhere; the sample as a whole holds those more often.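 Cells were grown in 96-well plates and exposed to the test compound at a single concentration for 48 hours; results are reported as percent growth, with values below 10 considered active.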 Values without a mark were called inactive. The source made the active and inactive calls.
# How the values were obtained:
# Assay in all cases: NCI-60 one-dose screen, 48 h (100 = growth as untreated, 0 = no growth, -100 = all killed)
# Details in all cases: 10 µM unless noted
# HCT-15 colon = tested on: HCT-15 colon
# HT29 colon = tested on: HT29 colon
# SNB-75 CNS = tested on: SNB-75 CNS
# SNB-19 CNS = tested on: SNB-19 CNS
# U251 CNS = tested on: U251 CNS
# PC-3 prostate = tested on: PC-3 prostate
# SK-MEL-5 melanoma = tested on: SK-MEL-5 melanoma
# UACC-62 melanoma = tested on: UACC-62 melanoma
# LOX IMVI melanoma = tested on: LOX IMVI melanoma
# SK-MEL-28 melanoma = tested on: SK-MEL-28 melanoma
# SK-MEL-2 melanoma = tested on: SK-MEL-2 melanoma
# EKVX NSCLC = tested on: EKVX NSCLC
# SN12C renal = tested on: SN12C renal
# UO-31 renal = tested on: UO-31 renal
# TK-10 renal = tested on: TK-10 renal
# ACHN renal = tested on: ACHN renal
# CAKI-1 renal = tested on: CAKI-1 renal
# A498 renal = tested on: A498 renal
# CCRF-CEM leukemia = tested on: CCRF-CEM leukemia
# MOLT-4 leukemia = tested on: MOLT-4 leukemia
SMILES,growth (HCT-15 colon),growth (HT29 colon),growth (SNB-75 CNS),growth (SNB-19 CNS),growth (U251 CNS),growth (PC-3 prostate),growth (SK-MEL-5 melanoma),growth (UACC-62 melanoma),growth (LOX IMVI melanoma),growth (SK-MEL-28 melanoma),growth (SK-MEL-2 melanoma),growth (EKVX NSCLC),growth (SN12C renal),growth (UO-31 renal),growth (TK-10 renal),growth (ACHN renal),growth (CAKI-1 renal),growth (A498 renal),growth (CCRF-CEM leukemia),growth (MOLT-4 leukemia)
O=c1scc(-c2ccc(C(F)(F)F)cc2)s1,93.4%,89.4%,63.5%,91.8%,95.2%,87.8%,97%,84.1%,103%,102%,77.8%,78.8%,96.7%,89.4%,82.8%,99.8%,73%,77.5%,88.5%,94.5%
O=C1/C(=C/c2cn(-c3ccccc3)nc2-c2ccccc2)SC(=S)N1C1CCCCC1,109%,111%,99.2%,96.9%,107%,96.3%,100%,92.6%,91%,101%,108%,97.4%,92.9%,94.2%,117%,102%,85.2%,66.9%,107%,108%
N#CC1=C(N)Oc2c(c(=O)[nH]c3ccc(Cl)cc23)C12C(=O)c1ccccc1C2=O,98.6%,108%,76.5%,91.6%,99.4%,91.6%,95.9%,89.4%,99.6%,104%,115%,95.2%,94.8%,70.2%,129%,95.1%,80.5%,88%,107%,116%
Cc1cc(S(=O)(=O)/N=C(\N)n2nc(C)c(C)c2C)c(SCc2ccccc2)cc1Cl,56.6%,63.7%,79.4%,89.9%,60.8%,40.2%,94.7%,71.1%,66.9%,91.4%,-12.3% (active),38.9%,76.3%,23.8%,116%,71.2%,71.9%,85.1%,41.5%,46%
O=C(c1ccncc1)N1N=C(c2ccc(Cl)cc2)C[C@H]1c1cn(-c2ccccc2)nc1-c1ccccc1,82.4%,104%,72.7%,88.6%,61.1%,79.5%,90.7%,91.7%,79.9%,96%,110%,87.2%,86.6%,90.1%,109%,70.8%,65.4%,102%,78.9%,70.8%
CC1=C2[C@@H](CC1)[C@]1(C)O[C@@](C(C)C)(C[C@H]1OC(=O)[C@H](C)O)[C@H]2OC(=O)/C=C/c1ccccc1,83.6%,82.8%,66.4%,85.1%,79%,58.3%,90.3%,66%,84.6%,108%,80.6%,66.1%,45.7%,0.932% (active),90.1%,8.57% (active),60.5%,-66.1% (active),85.8%,62.8%
Cn1cc(-c2csc(-c3c[nH]c4ccccc34)n2)c2cnccc21,-59.7% (active),-1.85% (active),80.6%,48.8%,-25.2% (active),48.4%,51.9%,-52.7% (active),-84.9% (active),-51.5% (active),96.2%,7.91% (active),43.5%,-64.4% (active),55.4%,-4.48% (active),-1.8% (active),77.1%,-8.15% (active),-5.2% (active)
CCOC(=O)c1csc(NC(=O)COc2ccc(/C=C3\Oc4ccccc4C3=O)cc2)n1,113%,106%,81.3%,87.9%,91.1%,96.2%,98.7%,79.6%,78.3%,112%,94.8%,74%,91%,-14% (active),119%,108%,91.2%,119%,23.5%,42.2%
Nc1ncnc2c1C(c1ccc(Br)cc1)c1sc3c(F)cccc3c1O2 (stereo not given),97.1%,100%,83.7%,110%,98%,87.4%,96.2%,80.1%,82.9%,119%,110%,69.3%,104%,64.2%,119%,93.7%,79.4%,114%,97.8%,101%
COc1ccc2c(c1OC)CO[C@@H]2[C@H]1c2c(cc3c(c2OC)OCO3)CCN1S(=O)(=O)c1cn(C)cn1,13.5%,16.9%,27.7%,33.2%,9.29% (active),24%,23.4%,27.6%,38%,55.3%,36.3%,45.6%,41.1%,46.2%,54.1%,36.6%,31.7%,-21.3% (active),21.4%,27.4%
Cc1ccc2c(Cn3cc(CSc4nc5ccccc5o4)nn3)cc(=O)oc2c1,107%,108%,105%,105%,113%,104%,98.8%,104%,96.9%,110%,106%,92.1%,102%,91.1%,122%,103%,100%,90%,93.4%,108%
CCOC(=O)c1ccc2c(c1)nc(-c1ccccc1)n2C1CCCCC1,78.2%,67.4%,97%,105%,88.8%,74.1%,93.8%,88%,99.2%,107%,86.1%,83%,105%,84%,116%,112%,101%,97.8%,79.4%,85.5%
O=C(CSc1nnc(-c2cnccn2)n1-c1ccccc1)c1ccc(Cl)cc1,97.5%,94.7%,110%,101%,93.7%,87.8%,99.7%,84.9%,108%,103%,96.4%,103%,87.5%,94.2%,99.2%,99.8%,102%,93.1%,92.1%,93.4%
CCn1c(SCC(=O)N/N=C(\C)c2ccc(Cl)cc2)nc2c1c(=O)n(C)c(=O)n2C,104%,103%,79.6%,99.2%,104%,97.5%,99.3%,95.2%,94.6%,111%,116%,97.9%,100%,80.8%,125%,99.5%,85.3%,91.3%,99.6%,92.2%
CCC(=C(c1ccc(OCCN2CCCCC2)cc1)c1ccc(OCCN2CCCCC2)cc1)c1ccc(Cl)cc1,-84.9% (active),-74.6% (active),-96.4% (active),-94.5% (active),-82.2% (active),-81.2% (active),-96.8% (active),-89.7% (active),-84.8% (active),-97% (active),-76.1% (active),-82.1% (active),-94.9% (active),-94.5% (active),-84.7% (active),-99.7% (active),-95.6% (active),-81.4% (active),-74.4% (active),-68.2% (active)
